Measurements: PubChem BioAssay (NCATS)
Results filed as inconclusive are left out. Entries that show only a call come without a potency. A number with no mark means an inactive call. Calls of active or inactive are those of the source. Calls come from the whole dose curve; as a rule, active = well fitted cell-killing curve with a large enough effect; inconclusive = small, poorly fitted or top-dose-only effect, or effect the other way; inactive = no such curve, though single readings can be large or run the other way.

Assays:
[1] = Quantitative High-Throughput drug screen in 47 multiple myeloma cell lines against the NCATS MIPE library collection: OCIMY5_PLB cell viability assay (AID 1918988); note: nearly all actives have a fitted effect of over 65% in size; note: potency is the fitted concentration of half-maximal effect
In short: (§1)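 Plated at 500 cells per well, myeloma lines received MIPE 4.0 compounds by pin tool. Following 48 h culture at 37 °C, CellTiter-Glo luminescence gave viability relative to DMSO and media-only controls.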

[2] = Quantitative High-Throughput drug screen in 47 multiple myeloma cell lines against the NCATS MIPE library collection: SKMM1_PLB cell viability assay (AID 1919863); conditions: SKMM1 myeloma viability, CellTiter-Glo ATP, 48 h; viability: hits give low values; note: nearly all actives have a fitted effect of over 35% in size
In short: as §1

[3] = Quantitative High-Throughput drug screen in 47 multiple myeloma cell lines against the NCATS MIPE library collection: XG6_PLB cell viability assay (AID 1919865); note: nearly all actives have a fitted effect of over 40% in size; note: potency is the fitted concentration of half-maximal effect
In short: as §1

[4] = Quantitative High-Throughput drug screen in 47 multiple myeloma cell lines against the NCATS MIPE library collection: XG1_PLB cell viability assay (AID 1919866); note: nearly all actives have a fitted effect of over 35% in size; note: potency is the fitted concentration of half-maximal effect
In short: as §1

[5] = Quantitative High-Throughput drug screen in 47 multiple myeloma cell lines against the NCATS MIPE library collection: VP6_DJ cell viability assay (AID 1919867); note: nearly all actives have a fitted effect of over 40% in size; note: potency is the fitted concentration of half-maximal effect
In short: as §1

[6] = Quantitative High-Throughput drug screen in 47 multiple myeloma cell lines against the NCATS MIPE library collection: OPM1_PLB cell viability assay (AID 1918989); note: nearly all actives have a fitted effect of over 40% in size; note: potency is the fitted concentration of half-maximal effect
In short: as §1

[7] = Quantitative High-Throughput drug screen in 47 multiple myeloma cell lines against the NCATS MIPE library collection: U266_ATCC cell viability assay (AID 1919864); note: nearly all actives have a fitted effect of over 35% in size; note: potency is the fitted concentration of half-maximal effect
In short: as §1

[8] = Quantitative High-Throughput drug screen in 47 multiple myeloma cell lines against the NCATS MIPE library collection: UTMC2_PLB cell viability assay (AID 1919868); conditions: CellTiter-Glo ATP luminescence, 48 h; viability (% of DMSO control): at 45.8 µM (top of the series); note: nearly all actives have a fitted effect of over 55% in size; note: potency is the fitted concentration of half-maximal effect
In short: as §1

[9] = Quantitative High-Throughput drug screen in 47 multiple myeloma cell lines against the NCATS MIPE library collection: PE2_PLB cell viability assay (AID 1919869); note: nearly all actives have a fitted effect of over 35% in size; note: potency is the fitted concentration of half-maximal effect
In short: as §1

Row | Structure (SMILES) | Potency [1] | viability [2] | Potency [3] | Potency [4] | Potency [5] | Potency [6] | Potency [7] | Potency [8] | Potency [9] | viability (% of DMSO control) [8]
1 | COc1ccc2cc([S+]([O-])Cc3ncc(C)c(OC)c3C)nc2c1 | inactive | 122% | inactive | inactive | inactive |  |  |  |  | 
2 | Cc1ccccc1C(=O)Nc1ccc(C(=O)N2CCCC(O)c3cc(Cl)ccc32)c(C)c1 (stereo unspecified) |  | 139% |  | 14.8 µM (active) |  | inactive | inactive |  |  | 
3 | OCCN1C[C@H](O)[C@@H](O)[C@H](O)[C@@H]1CO |  | 126% | inactive | inactive | inactive | inactive |  | inactive | inactive | 
4 | CC(=O)OCC(=O)[C@@]12N=C(C)O[C@H]1C[C@H]1[C@@H]3CCC4=CC(=O)C=C[C@]4(C)[C@@H]3[C@@H](O)C[C@@]12C |  | 135% |  | 16.6 µM (active) |  | inactive |  |  | inactive | 
5 | O=C1c2c(O)cccc2[C@@H]([C@@H]2O[C@H](CO)[C@@H](O)[C@H](O)[C@H]2O)c2cc(CO)cc(O)c21 | inactive |  | inactive | inactive | inactive |  | inactive |  | inactive | 
6 | C[C@H](NC(=O)Cc1cc(F)cc(F)c1)C(=O)N[C@H](C(=O)OC(C)(C)C)c1ccccc1 |  | 105% | inactive | inactive |  | inactive |  |  | inactive | 
7 | OC[C@@H](O)[C@@H](O)[C@H](O)[C@@H](O)CO |  | 122% | inactive | inactive | inactive | inactive |  |  | inactive | 
8 | C#C[C@]1(O)CC[C@@H]2[C@@H]3CCC4=CC(=O)CC[C@@H]4[C@H]3CC[C@@]21CC | 18.7 µM (active) |  | inactive | inactive |  |  | inactive | inactive | inactive | 
9 | c1coc(CNc2ncnc3nc[nH]c23)c1 | 2.09 µM (active) |  | inactive | inactive | 18.7 µM (active) |  | inactive | inactive |  | 
10 | COc1ccnc2[nH]cc(C(=O)C(=O)N3CCN(C(=O)c4ccccc4)C[C@@H]3C)c12 |  | 120% | inactive | inactive |  | inactive | inactive | inactive | inactive | 
11 | CON=C(C(=O)N[C@@H]1C(=O)N2C(C(=O)O)=C(Cn3ccc(=N)n3CCO)CS[C@H]12)c1csc(N)n1 | inactive | 112% | inactive |  |  |  |  |  | inactive | 
12 | CC(N[C@H]1CCCC[C@H]1NC(=O)c1ccc(Cl)cc1)c1cccc2ccccc12 (stereo partly specified) |  | 94.8% |  |  |  | inactive | inactive |  |  | 
13 | NC(=O)c1ncn([C@@H]2O[C@H](CO)[C@@H](O)[C@@H]2O)c1N |  | 159% | inactive |  |  | inactive |  |  | inactive | 
14 | CN[C@H](CC(C)C)C(=O)N[C@H]1C(=O)N[C@@H](CC(N)=O)C(=O)N[C@@H]2C(=O)N[C@H]3C(=O)N[C@H](C(=O)N[C@H](C(=O)O)c4cc(O)cc(O)c4-c4cc3ccc4O)[C@H](O)c3ccc(c(Cl)c3)Oc3cc2cc(c3O[C@@H]2O[C@H](CO)[C@@H](O)[C@H](O)[C@@H]2O[C@H]2C[C@](C)(N)[C@H](O)[C@H](C)O2)Oc2ccc(cc2Cl)[C@H]1O | inactive | 122% | 18.7 µM (active) | inactive | 13.2 µM (active) |  |  |  | inactive | 
15 | CC(=O)O[C@H]1C[C@@H]2CC[C@H]3[C@H]4C[C@H]([N+]5(C)CCCCC5)[C@@H](OC(C)=O)[C@@]4(C)CC[C@@H]3[C@@]2(C)C[C@H]1N1CCCCC1 |  | 143% | inactive |  | inactive | inactive | inactive | inactive | inactive | 
16 | C[C@H]1O[C@H](O[C@H]2[C@H](O)[C@@H](O)[C@@H](O[C@H]3[C@H](O)[C@@H](O)C(O)O[C@H]3CO)O[C@H]2CO)[C@H](O)[C@@H](O)[C@H]1N[C@H]1C=C(CO)[C@@H](O)[C@H](O)[C@@H]1O (stereo partly specified) |  | 131% | inactive | inactive | inactive | inactive |  | inactive | inactive | 
17 | NC[C@H]1O[C@H](O[C@H]2[C@@H](O)[C@@H](O[C@H]3O[C@H](CO)[C@@H](O)[C@H](N)[C@@H]3O)[C@H](N)C[C@@H]2N)[C@H](N)C[C@H]1O | inactive |  | inactive | inactive | inactive |  | inactive |  | inactive | 

Row | Structure (SMILES) | Potency [1] | viability [2] | Potency [3] | Potency [4] | Potency [5] | Potency [6] | Potency [7] | Potency [8] | Potency [9] | viability (% of DMSO control) [8]
18 | COc1ccc([C@@H]2CNC(=O)C2)cc1OC1CCCC1 |  |  | 1.32 µM (active) | 2.64 µM (active) | 2.35 µM (active) | 8.33 µM (active) | 1.18 µM (active) | 6.62 µM (active) |  | 
19 | Cc1cncc2cccc(S(=O)(=O)N3CCCN(C(=O)CN)C[C@@H]3C)c12 | 1.48 µM (active) |  | 14.8 µM (active) | 20.9 µM (active) | inactive |  |  | 5.9 µM (active) |  | 
20 | COc1cc(C(C)C)c(Oc2cnc(NC(CO)CO)nc2N)cc1I | 1.48 µM (active) | 122% |  | inactive |  |  | 1.48 µM (active) |  | 7.43 µM (active) | 201% (active)
21 | c1cc(CN2CCCNCCNCCCNCC2)ccc1CN1CCCNCCNCCCNCC1 |  | 136% |  | inactive | inactive | inactive |  |  | inactive | 
22 | Cc1ccc(-n2[nH]c(C)c(N=Nc3cccc(-c4cccc(C(=O)O)c4)c3O)c2=O)cc1C | 26.4 µM (active) |  |  | 23.5 µM (active) |  |  |  |  | 26.4 µM (active) | 
23 | CN1[C@H]2CC(OC(=O)[C@@H](CO)c3ccccc3)C[C@H]1[C@H]1O[C@H]12 (stereo partly specified) | inactive |  | inactive | inactive |  |  |  |  | inactive | 
24 | O=C1NC(O)CCN1[C@@H]1O[C@H](CO)[C@H](O)[C@H]1O (stereo partly specified) |  | 122% | inactive | 11.8 µM (active) |  | inactive |  |  | inactive | 
25 | CCOC(=O)C=C[C@H](C[C@@H]1CCNC1=O)NC(=O)[C@@H](CC(=O)[C@@H](NC(=O)c1cc(C)on1)C(C)C)Cc1ccc(F)cc1 | inactive | 138% |  | inactive |  |  |  |  | inactive | 
26 | O=C(O)CCCCCC(=O)NN=C1CCCC1 |  | 119% |  | inactive | inactive | inactive | inactive |  | inactive | 
27 | C[C@H]1C[C@H]2[C@@H]3CCC4=CC(=O)C=C[C@]4(C)[C@@H]3C(=O)C[C@]2(C)[C@@]1(O)C(=O)CO | inactive |  | inactive | inactive | 6.62 µM (active) |  |  |  | inactive | 
28 | C=C1C[C@@]2(O)O[C@@]3(C[C@H]2C(C)C)[C@H](C)CC[C@H]13 | inactive | 114% | inactive | inactive | inactive |  |  | inactive | inactive | 
29 | Cc1noc(-c2ccc(CSCCC(=O)O)cc2)c1NC(=O)OC(C)c1ccccc1Cl (stereo unspecified) |  | 124% | inactive | inactive | inactive | inactive |  | inactive | inactive | 
30 | C[C@H](NC(=O)[C@@H](O)c1cc(F)cc(F)c1)C(=O)N[C@@H]1C(=O)N(C)c2ccccc2-c2ccccc21 |  |  | 11.8 µM (active) | 16.6 µM (active) |  | inactive | inactive |  |  | 
31 | Cn1cc(-c2ccc3ncc(Cc4ccc5ncccc5c4)n3n2)cn1 |  |  |  |  |  | inactive |  |  |  | 
32 | COc1cc(OC)c(NC(=O)Nc2cc(C)on2)cc1Cl |  | 145% | inactive | inactive |  | inactive |  |  | inactive | 
33 | Nc1cccc2c1C(=O)N(C1CCC(=O)NC1=O)C2=O (stereo unspecified) | 10.5 µM (active) |  | inactive |  |  |  | inactive | inactive | inactive | 
